High-throughput results from PubChem.
Compounds with a hit are over-represented: about 32% of the library has one in this group of screens.
PostGolgi ctrl = inhibits growth of the yeast control strain; efflux-deficient yeast background strain, growth absorbance A615, 16 h; inhibition, % at 10 µM; 98,000 tested, 5% active; AID 738
PostGolgi yeast = growth inhibition of a yeast mutant, post-Golgi transport screen; post-Golgi transport phenotypic cell assay; inhibition, % at 10 µM; 98,000 tested, 0.9% active;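 further: yeast cells grown in 1536-well plates; yeast grown about 18 h at 30C before absorbance read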
CYP2C19 inhib = inhibitors of human CYP2C19; CYP2C19 Supersomes, luciferin-H EGE luminescence, 30 min; inhibition, % at 5 µM; 96,000 tested, 21% active; AID 778;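 active means CYP2C19 inhibition above a set limit at 5 µM in the primary screen, cut at about 50% in these data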;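 further: plate controls were negative control wells for no effect and 2.5 mM tranylcypromine positive control for full effect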
Target sequence (P33261 whole entry, looked up): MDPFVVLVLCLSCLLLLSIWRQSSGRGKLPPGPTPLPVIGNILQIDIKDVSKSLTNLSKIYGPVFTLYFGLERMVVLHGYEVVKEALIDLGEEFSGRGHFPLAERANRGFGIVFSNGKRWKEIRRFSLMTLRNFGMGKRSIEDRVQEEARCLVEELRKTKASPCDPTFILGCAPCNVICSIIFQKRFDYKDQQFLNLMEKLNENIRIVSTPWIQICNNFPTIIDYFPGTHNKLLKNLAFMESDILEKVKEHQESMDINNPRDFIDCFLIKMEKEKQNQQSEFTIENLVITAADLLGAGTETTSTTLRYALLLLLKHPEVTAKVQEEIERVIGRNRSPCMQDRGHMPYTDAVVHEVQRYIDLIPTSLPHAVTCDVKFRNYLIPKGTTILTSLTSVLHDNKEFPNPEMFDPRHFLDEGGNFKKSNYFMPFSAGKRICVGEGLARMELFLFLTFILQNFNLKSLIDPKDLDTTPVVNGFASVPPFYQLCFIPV
CYP2C9 activ = activators of human CYP2C9; P11712; activation factor at 5 µM; 96,000 tested, 1.4% active; AID 1024; recombinant CYP2C9, luciferin-H conversion, luminescence; hits give high values; factor 1 = untreated enzyme, 0 = blocked;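 active means activation factor of 2 or more for CYP2C9 at a 5 µM dose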;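 further: 0 = sulfaphenazole-blocked wells and 1 = vehicle-only wells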
CYP2C19 act = increases human CYP2C19 enzyme activity; P33261; recombinant CYP2C19, luciferin-H EGE luminescence; hits give high values; 0 = fully inhibited enzyme, 1 = untreated enzyme; activation factor at 5 µM; 96,000 tested, under 10 active; AID 1025;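 active means activation factor of at least 2 at 5 µM in the primary screen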;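 further: 0 = wells with 2.5 mM tranylcypromine and 1 = vehicle-only wells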
CYP2C9 inhib = human CYP2C9 inhibition; P11712; CYP2C9 Supersomes, luciferin-H conversion, luminescence; inhibition, % at 5 µM; 96,000 tested, 20% active; AID 777;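 active means blocking of liver enzyme CYP2C9 beyond about 50% at 5 µM, limit read from the data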
An asterisk follows results filed as active; . = no result shown. Unless noted, no stated cut-off is given here; in the data, active means inhibition above about 30%; inactive means the rest.

SMILES	PostGolgi ctrl	PostGolgi yeast	CYP2C19 inhib	CYP2C9 activ	CYP2C19 act	CYP2C9 inhib
Fc1ccc(CNc2nc3ccccc3n3cnnc23)cc1	-1.8	-7.0	35.2	1	0.6	3.1
CC(OCC(O)CN(C)CCOc1ccccc1)c1ccc(Cl)cc1 (configuration not stated)	14.3	9.7	75.4*	0.6	0.2	36.6
Cc1ccc(OCCn2c(CCCO)nc3ccccc32)cc1	3.1	8.8	58.6*	0.7	0.4	28.5
COc1ccc(-n2cnnc2SCc2cnc(-c3ccccc3)s2)cc1	10.8	-4.8	66.0*	0.8	0.3	24.7
Cc1cccc(CCNC(=O)C2CCN(S(=O)(=O)c3c(C)nn(C)c3C)CC2)c1	3.5	1.3	5.7	1.4	0.9	-43.3
CC1(C)Cc2c(cnn2-c2ccccc2)-c2c1c1ccccc1n2CC(O)CBr (configuration not stated)	43.8*	23.1	52.6*	0.5	0.5	54.8*
COc1ccc(OC)c(-c2[nH]nc3c2C(c2ccco2)C(C#N)=C(N)O3)c1 (configuration not stated)	6.1	3.6	80.4*	0.6	0.2	38.8
O=C(COc1ccccc1Cl)N1CCN(c2ccc(F)cc2)CC1	15.5	8.8	82.0*	1.3	0.2	-28.7
COc1ccc(NC(=S)Nc2ccccn2)c(OC)c1	7.0	0.9	32.9	0.8	0.7	15.0
COCC(C)NC(=O)c1cc(-c2ccccc2OC)on1 (configuration not stated)	2.1	-0.3	-0.9	2.5*	1	-149.4
O=C(CCn1c(=O)oc2ccccc21)NCc1ccc2c(c1)OCO2	13.3	2.2	25.6	1	0.7	-2.6
COc1ccc(-c2nc(C#N)c(N3CCCCCC3)o2)cc1	20.1	23.0	10.3	0.5	0.9	50.2*
COC(=O)c1ccc(OC)cc1OCC(=O)N1CCN(c2ccc(F)cc2)CC1	4.0	3.9	64.5*	0.7	0.4	32.5
CCCC(=O)C1=C(O)C(C(=O)OC)C(C)(C)CC1=Nc1ccccc1 (configuration not stated)	19.1	0.6	86.8*	0.2	0.1	82.1*
COc1ccc(N(Cc2cc3cc(OC)ccc3[nH]c2=O)C(=O)c2cccnc2)cc1	0.7	10.7	9.8	0.9	0.9	7.0
CC(NC(=O)NC1CCCCC1)C(c1cccs1)N1CCN(c2ccccc2)CC1 (configuration not stated)	-0.1	6.8	30.2	0.7	0.7	26.5
COc1ccc(Nc2cc(C)nc(N3CCOCC3)n2)cc1	3.7	19.3	11.2	1	0.9	3.6
COc1ccc(NC(=O)CN(c2cccc(C(F)(F)F)c2)S(C)(=O)=O)cc1OC	3.6	-7.7	39.6	0.7	0.6	31.3
COc1ccc(/C=N/n2cnnc2)cc1COc1ccccn1	-1.5	6.0	2.8	1	1	0.9
Clc1ccc(-c2nn3c(-c4ccncc4)nnc3s2)c(Cl)c1	.	.	83.8*	0.8	0.2	15.3
O=[N+]([O-])c1nn(-c2ccc3c(c2)OCCO3)n(O)c1=NC1CCCCCC1	14.2	7.4	28.4	0.7	0.7	30.0
COc1cc(CNc2ccc(C)c(C)c2)cc(OC)c1OC	6.8	3.9	91.2*	0.4	0.1	58.4*
COc1cccc(NC(=O)CN(c2cccc(C(F)(F)F)c2)S(C)(=O)=O)c1	7.6	0.7	88.3*	0.3	0.1	70.5*
Cc1ccc(N2C(N)=C(C#N)C(c3cccnc3)C3=C2CC(C)(C)CC3=O)cc1 (configuration not stated)	7.4	5.9	22.9	0.5	0.8	51.9*
COc1cc(OC)c(NC(=O)c2c(-c3ccccc3)noc2C)cc1Cl	6.5	-2.5	0.1	0.7	1	26.2
SMILES	PostGolgi ctrl	PostGolgi yeast	CYP2C19 inhib	CYP2C9 activ	CYP2C19 act	CYP2C9 inhib
COc1cccc(N2CCN(c3ncccn3)CC2)c1	10.8	5.5	12.1	0.8	0.9	20.2
COc1ccc(S(=O)(=O)N(CC(=O)O)c2ccccn2)cc1	-5.8	-4.5	-14.2	1.2	1.1	-15.4
Cc1cc(C)c(S(=O)(=O)c2c(C)cccc2C)c(OCC(C)C)n1	12.6	3.1	83.8*	0.1	0.2	91.0*
COc1ccc(S(=O)(=O)N2CCN(C)CC2)cc1Br	-0.5	0.8	27.7	1.8	0.7	-78.4
COc1cc(C(=O)N2CCN(c3cccc(C)c3C)CC2)cc(OC)c1OC	16.5	2.6	.	.	.	.
O=S(=O)(c1cccc2cccnc12)N1CCN(c2ccccc2)CC1	10.3	22.8	98.7*	2.8*	0	-178.5
CC/C(C)=C1\SC(N2CCOCC2)=NC1=O	6.2	-1.9	4.2	1	1	1.8
CS(=O)(=O)N1CCC(C(=O)NCc2ccncc2)CC1	5.6	21.8	15.6	0.4	0.8	59.4*
Cc1ccc(C2C3=C(CC(C)(C)CC3=O)Nc3onc(C)c32)cc1 (configuration not stated)	2.4	-11.8	98.8*	0.4	0	55.9*
Cc1sc(NC(=O)CSc2nnc3scc(-c4ccccc4)n23)c(C#N)c1C	6.2	4.1	9.7	1.1	0.9	-13.0
CCCOc1ccc(C(=O)NCCCn2ccnc2)cc1	20.7	-0.9	90.2*	0.6	0.1	40.8
CCCCCOCC1CC(C/C(C)=N/Nc2nc(-c3ccccc3)cs2)C(=O)O1 (configuration not stated)	13.5	-1.4	28.1	0.6	0.7	36.9
O=C(Nc1cccc(O)c1)c1ccccc1	10.1	-4.5	-11.3	1.1	1.1	-9.2
COCCCn1cnnc1SCC(=O)Nc1ccc(S(=O)(=O)N2CCCC2)cc1	5.7	7.3	17.7	0.8	0.8	19.1
COc1cc(-c2nc(S(=O)(=O)c3ccc(Cl)cc3)c(N3CCOCC3)o2)cc(OC)c1OC	19.2	-12.3	21.5	0.4	0.8	61.9*
CCCC(=O)c1ccc2c(c1)OCCO2	-1.7	10.9	20.1	0.8	0.8	21.5
C=CCN1C(=O)C(Cc2ccccc2)S/C1=N/N=C/c1cccs1 (configuration not stated)	37.9*	-7.0	23.2	0.3	0.8	68.0*
